# Several values for one entry are separate records, joined by “and”; a condition that tells them apart may be missing. Equal entries are not always repeated. Inconclusive results are not listed. Activity calls are given as the source filed them. The calls were made as follows, unless noted: active = hit-call score of the fitted dose curve at least 0.9, where 1 is the maximum; inactive = score below 0.9.
# Key:
# [1] = CCTE_Harrill_HTTr_Apoptosis_PRF_DMEM_24hr: (Pilot) CCTE's 24-hour Apoptosis Assessment for the High-Throughput Transcriptomics (HTTr) Platform, in MCF-7 cells cultured in phenol red-free DMEM + 10% charcoal-stripped fetal bovine serum, Harrill Lab (AID 2283986)
# In short: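 MCF-7 cells in phenol red-free DMEM with 10% charcoal-stripped FBS, exposed 24 h across an eight-point dilution series. Caspase-3/7 activation imaged with CellEvent Green by high content imaging; bidirectional fitting against DMSO.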
# [2] = CCTE_Shafer_MEA_acute_spike_number: CCTE's Neural Acute Assay for Total Number of Spikes, Shafer Lab (AID 2284008)
# In short: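 Rat primary cortical neurons on 48-well MEA plates, DIV 13 or 15, at 37 C. 40 min baseline then 40 min with compound (0.03-40 uM); spikes detected at 8x rms noise, expressed as percent change from baseline.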
# [3] = CCTE_Shafer_MEA_acute_firing_rate_mean: CCTE's Neural Acute Assay for Mean Firing Rate, Shafer Lab (AID 2284009);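 also: analyzed for loss of signal so actives lower firing rate relative to DMSO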
# In short: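 Percent change in well-mean firing rate was derived from extracellular spikes detected at 8x rms noise (300-5000 Hz band-pass) before and after a 40-min compound exposure. Cultures were primary rat cortical neurons, tested at 0.03-40 uM.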
# [4] = CCTE_Harrill_HTTr_Viability_MCF7: CCTE's 6-hour Cell Viability Assessment for the High-Throughput Transcriptomics (HTTr) Platform, in MCF-7 cells cultured in DMEM + 10% fetal bovine serum, Harrill Lab (AID 2284010)
# In short: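 MCF-7 cells in DMEM + 10% FBS, 384-well, exposed 6 h to an eight-point dilution series. Membrane integrity scored by high-content imaging of propidium iodide exclusion; bidirectional fit versus DMSO.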
# [5] = CCTE_Harrill_HTTr_Apoptosis_MCF7: CCTE's 6-hour Apoptosis Assessment for the High-Throughput Transcriptomics (HTTr) Platform, in MCF-7 cells cultured in DMEM + 10% fetal bovine serum, Harrill Lab (AID 2284011)
# In short: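 MCF-7 cells in DMEM + 10% FBS exposed 6 h to chemicals over an eight-point dilution series. Caspase-3/7 activation imaged by high-content CellEvent Green staining; fitted bidirectionally versus DMSO.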
# [6] = CCTE_Shafer_MEA_acute_burst_number: CCTE's Neural Acute Assay for Single-Electrode Bursts, Shafer Lab (AID 2284013)
# In short: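 Spontaneous network activity of primary rat cortical neurons was recorded extracellularly on microelectrode arrays at 37 C, with 40-min periods before and during exposure to 0.03-40 uM compound on DIV 13 or 15.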
# [7] = CCTE_Shafer_MEA_acute_burst_duration_mean: CCTE's Neural Acute Assay for Mean Burst Duration, Shafer Lab (AID 2284014);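 also: hits are decreases in mean burst duration relative to DMSO controls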
# In short: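 Read-out is the per-well percent change in mean burst duration (first to last spike within a single-electrode burst) between 40-min recordings before and after compound. Cultures were primary rat cortical neurons on MEAs, dosed at 0.03-40 uM on DIV 13 or 15.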
# [8] = CCTE_Shafer_MEA_acute_per_burst_spike_number_mean: CCTE's Neural Acute Assay for Average Number of Spikes Per Burst, Shafer Lab (AID 2284015);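 also: hits are decreases in mean spikes per burst versus baseline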
# In short: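 Percent change in mean spikes per single-electrode burst is compared between a 40 min baseline and a 40 min recording with compound (0.03-40 uM). Cultures were rat cortical neurons on MEA plates at DIV 13 or 15, recorded at 37 C, with DMSO as the negative control.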
# [9] = CCTE_Shafer_MEA_acute_interburst_interval_mean: CCTE's Neural Acute Assay for Mean Interburst Interval, Shafer Lab (AID 2284016);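 also: percent change of mean interburst interval versus each well's own pre-dose baseline; curves fitted for decrease in interburst interval relative to DMSO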
# In short: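 Percent change in mean single-electrode interburst interval was calculated per well from 40 min recordings before and after compound (0.03-40 uM). Recordings were made at 37 C on rat cortical cultures at DIV 13 or 15, with spikes detected at 8x rms threshold.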
# [10] = CCTE_Shafer_MEA_acute_burst_percentage_mean: CCTE's Neural Acute Assay for Percentage of Spikes in a Burst, Shafer Lab (AID 2284017);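 as to AC50: curve fitted for loss of signal so potency reflects decreased burst percentage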
# In short: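 Well-level mean burst percentage from a 40-min recording after compound (0.03-40 uM) expressed as percent change from a 40-min baseline at 37C. Cultures: primary rat cortical neurons on MEA, dosed on DIV 13 or 15; fitted downward relative to DMSO.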
# [11] = CCTE_Shafer_MEA_acute_burst_percentage_std: CCTE's Neural Acute Assay for Standard Deviation of Burst Percentage, Shafer Lab (AID 2284018);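 also: fitted in the negative direction so actives lower burst percentage SD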
# In short: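 Value is percent change from baseline in the across-electrode SD of spikes-in-bursts percentage, wells with >/= 10 active electrodes. Acute 40-min exposure to 0.03-40 uM on DIV 13 or 15 rat cortical cultures, recorded at 37 C after 40-min baseline.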
# [12] = molecular target: Nucleoli Translocation, AR (gene 367) (UniProt P10275); assay: UPITT_HCI_U2OS_AR_TIF2_Nucleoli_Antagonist: University of Pittsburgh U2OS Androgen Receptor-Transcriptional Intermediary Factor 2 (AR-TIF2) Antagonism High Content Imaging Assay for Nucleoli Translocation (AID 2283997; active = hit-call score of the fitted dose curve at least 0.9, where 1 is the maximum)
# In short: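 Measured quantity was AR-RFP fluorescence localized to nucleoli in engineered U2OS cells also bearing TIF2-GFP, acquired on automated high-content imagers. Primary testing used 20 uM compound; actives were confirmed in triplicate wells.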
# [13] = molecular target: Nucleoli Translocation, AR (gene 367) (UniProt P10275); assay: UPITT_HCI_U2OS_AR_TIF2_Nucleoli_Agonist: University of Pittsburgh U2OS Androgen Receptor-Transcriptional Intermediary Factor 2 (AR-TIF2) Agonism High Content Imaging Assay for Nucleoli Translocation (AID 2283998; active = hit-call score of the fitted dose curve at least 0.9, where 1 is the maximum)
# In short: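 U2OS cells expressing RFP-tagged human AR and GFP-tagged TIF2; red fluorescence in nucleoli quantified by high-content imaging. Primary screen at 20 uM final (0.2% DMSO); concentration-response 0.195–50 uM (0.5% DMSO), fitted upward versus DMSO.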
# [14] = molecular target: Ratio of Nucleoli Translocation and Cytoplasm, AR (gene 367) (UniProt P10275); assay: UPITT_HCI_U2OS_AR_TIF2_Nucleoli_Cytoplasm_Ratio_Agonist: University of Pittsburgh U2OS Androgen Receptor-Transcriptional Intermediary Factor 2 (AR-TIF2) Agonism High Content Imaging Assay for Ratio of Nucleoli Translocation and Cytoplasm (AID 2284000; active = hit-call score of the fitted dose curve at least 0.9, where 1 is the maximum;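 also: hits raise the red nucleolar to cytoplasm ratio above vehicle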)
# In short: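 Read-out first: nucleolar-to-cytoplasm ratio of red (AR-RFP) signal, quantified by high-content imaging in U2OS cells co-expressing TIF2-GFP. Activity is scored as signal increase over DMSO. Single-point screening used 20 uM final (0.2% DMSO).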
# [15] = CCTE_Harrill_HTTr_CellCount_MCF7: CCTE's Cell Proliferation Assessment for the High-Throughput Transcriptomics (HTTr) Platform, Harrill Lab (AID 2284012; active = hit-call score of the fitted dose curve at least 0.9, where 1 is the maximum;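 also: cells exposed to compound for six hours; intended direction is loss of nuclei count meaning fewer cells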)
# In short: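 MCF7 cells exposed 6 hours to an eight-point dilution series; Hoechst-stained nuclei counted by high-content imaging. Bidirectional curve fitting against DMSO baseline.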
# [16] = molecular target: Ratio of Nucleoli Translocation and Cytoplasm, AR (gene 367) (UniProt P10275); assay: UPITT_HCI_U2OS_AR_TIF2_Nucleoli_Cytoplasm_Ratio_Antagonist: University of Pittsburgh U2OS Androgen Receptor-Transcriptional Intermediary Factor 2 (AR-TIF2) Antagonism High Content Imaging Assay for Ratio of Nucleoli Translocation and Cytoplasm (AID 2283999; active = hit-call score of the fitted dose curve at least 0.9, where 1 is the maximum;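 also: antagonists lower the DHT-driven ratio of nucleolar to cytoplasmic red signal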)
# In short: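 U2OS cells co-expressing RFP-tagged human AR and GFP-tagged TIF2, antagonist mode with DHT as baseline. Nucleolar-to-cytoplasmic red fluorescence ratio imaged by high-content microscopy; final compound 20 uM (0.2% DMSO) primary, 0.195–50 uM (0.5% DMSO) concentration-response.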
# [17] = CCTE_Simmons_MITO_basal_resp_rate: CCTE's HepG2 Seahorse XF Respirometric Screening Assay at Basal Respiratory State, Simmons Lab (AID 2284001); conditions: actives raise or lower the signal
# In short: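 HepG2 respirometry; 7-pt titration 125 nM–100 uM final; kinetic OCR at 6 min intervals for 72 min; n=3 biological, technical singles; DMSO baseline, gain or loss fit; fenpyroximate (decrease) and 2,4-DNP (increase) controls.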
# [18] = CCTE_Simmons_MITO_inhib_resp_rate: CCTE's HepG2 Seahorse XF Respirometric Screening Assay at Inhibited Respiratory State [full ETC block], Simmons Lab (AID 2284006); conditions: actives raise or lower the signal
# In short: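 HepG2 oxygen consumption was measured by Seahorse XF after compound, FCCP, then rotenone/antimycin A injections. Seven concentrations from 125 nM to 100 uM (final) were tested, with 6-min kinetic reads over 72 minutes. Inhibited-state OCR was fitted bidirectionally against DMSO.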
# [19] = CCTE_Simmons_MITO_viability: CellTiter-Glo Viability Assessment for CCTE's HepG2 Seahorse XF Respirometric Screening Assay [post-hoc], Simmons Lab (AID 2284007; active = hit-call score of the fitted dose curve at least 0.9, where 1 is the maximum;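 as to AC50: cells exposed to chemical for 90 min before the ATP read; actives lower ATP signal relative to DMSO baseline meaning reduced viability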)
# In short: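 HepG2 cells exposed 90 min to 7 concentrations from 125 nM to 100 uM final, then ATP measured by luciferase luminescence. Three biological replicates per concentration; DMSO vehicle; dichlone control at 10 nM–100 uM.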
# [20] = tested on: DIO1 (gene 1733); assay: CCTE_GLTED_hDIO1: CCTE's human Deiodinase 1 (DIO1) Inhibition Assay, Great Lakes Toxicology and Ecology Division (GLTED) Lab (AID 2283987; active = hit-call score of the fitted dose curve at least 0.9, where 1 is the maximum;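 also: isolated human DIO1 enzyme in a cell-free setup rather than cells; enzyme activity read as free iodide liberated from substrate via Sandell-Kolthoff colorimetry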)
# In short: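 Cell-free human DIO1 enzyme incubated 3 h with test chemical; iodide freed from substrate then measured by Sandell-Kolthoff absorbance. Run in triplicate; loss of signal relative to DMSO taken as inhibition.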
# Sequence of Ratio of Nucleoli Translocation and Cytoplasm, AR (gene 367) (P10275 whole entry, looked up): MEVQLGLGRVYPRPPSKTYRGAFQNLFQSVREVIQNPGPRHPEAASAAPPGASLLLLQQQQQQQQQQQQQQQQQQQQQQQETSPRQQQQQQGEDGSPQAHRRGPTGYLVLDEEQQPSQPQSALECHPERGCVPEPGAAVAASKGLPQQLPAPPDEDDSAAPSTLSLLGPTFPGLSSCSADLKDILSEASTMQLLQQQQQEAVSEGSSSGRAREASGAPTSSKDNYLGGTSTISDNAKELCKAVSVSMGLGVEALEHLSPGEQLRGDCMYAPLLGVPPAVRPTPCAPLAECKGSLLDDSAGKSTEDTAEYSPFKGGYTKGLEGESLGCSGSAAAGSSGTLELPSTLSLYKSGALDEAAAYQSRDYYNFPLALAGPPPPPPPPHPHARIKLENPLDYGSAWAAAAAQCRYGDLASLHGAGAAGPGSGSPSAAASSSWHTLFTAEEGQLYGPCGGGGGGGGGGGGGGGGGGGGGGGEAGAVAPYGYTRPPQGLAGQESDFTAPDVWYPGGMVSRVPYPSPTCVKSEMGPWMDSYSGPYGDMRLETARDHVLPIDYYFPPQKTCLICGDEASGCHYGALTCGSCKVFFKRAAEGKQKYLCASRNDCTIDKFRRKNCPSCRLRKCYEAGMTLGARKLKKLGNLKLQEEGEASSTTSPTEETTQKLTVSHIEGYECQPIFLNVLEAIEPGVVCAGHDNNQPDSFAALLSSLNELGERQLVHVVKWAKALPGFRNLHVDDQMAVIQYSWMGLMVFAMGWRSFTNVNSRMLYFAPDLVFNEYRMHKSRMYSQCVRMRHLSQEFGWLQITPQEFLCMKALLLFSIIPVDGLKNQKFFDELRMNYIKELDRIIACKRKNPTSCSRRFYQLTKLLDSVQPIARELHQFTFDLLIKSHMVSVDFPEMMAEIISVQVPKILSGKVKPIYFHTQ
# Sequence of Nucleoli Translocation, AR (gene 367) (P10275 whole entry, looked up): as above
structure (smiles),measurement,setting,value
CCOC(=O)C(C)(C)Oc1ccc(Cl)cc1,outcome,[1],inactive
same,outcome,[2],inactive
same,outcome,[3],inactive
same,outcome,[4],inactive
same,outcome,[5],inactive
same,outcome,[6],inactive
same,outcome,[7],inactive
same,outcome,[8],inactive
same,outcome,[9],inactive
same,outcome,[10],inactive
same,outcome,[11],inactive
COCCOCCOC,outcome,[12],inactive
same,outcome,[13],inactive
same,outcome,[14],inactive
same,outcome,[4],inactive
same,outcome,[5],inactive
same,outcome,[15],inactive
CN[C@H]1CC[C@@H](c2ccc(Cl)c(Cl)c2)c2ccc(S(N)(=O)=O)cc21,AC50,[12],50 µM (active)
same,AC50,[13],12.8 µM (active)
same,outcome,[16],inactive
same,outcome,[14],inactive
same,AC50,[17],25.6 µM (active)
same,outcome,[18],inactive
same,outcome,[19],inactive
same,outcome,[2],inactive
same,outcome,[3],inactive
same,outcome,[4],inactive
same,outcome,[5],inactive
same,outcome,[15],inactive
same,outcome,[6],inactive
same,outcome,[7],inactive
same,AC50,[8],20 µM (active)
same,outcome,[9],inactive
same,AC50,[10],31.6 µM (active)
same,outcome,[11],inactive
CNC(=O)[C@H]1O[C@@H](n2cnc3c(NCc4cc(Cl)ccc4OCc4cc(C)no4)ncnc32)[C@H](O)[C@@H]1N,outcome,[12],inactive
same,outcome,[13],inactive
same,outcome,[16],inactive
same,outcome,[14],inactive
same,outcome,[4],inactive
same,outcome,[5],inactive
same,outcome,[15],inactive
Cc1ccc(C)c(O)c1C,outcome,[12],inactive
same,outcome,[13],inactive
same,outcome,[16],inactive
same,outcome,[14],inactive
same,outcome,[2],inactive
same,outcome,[3],inactive
same,outcome,[4],inactive
same,outcome,[5],inactive
same,outcome,[15],inactive
same,outcome,[6],inactive
same,outcome,[7],inactive
same,outcome,[8],inactive
same,outcome,[9],inactive
same,AC50,[10],32.4 µM (active)
same,AC50,[11],29.3 µM (active)
COc1cc(-c2nc(NC(=O)c3cc4cc(C)cc(C)c4n3CC(=O)O)sc2CCC2CCCCC2)c(OC)cc1Cl,AC50,[12],11.4 µM (active)
same,outcome,[13],inactive
same,outcome,[16],inactive
same,outcome,[14],inactive
same,outcome,[4],inactive
same,outcome,[5],inactive
CCCCCC(=O)O,outcome,[13],inactive
same,outcome,[4],inactive
same,outcome,[5],inactive
O=C(O)Cc1ccccc1Nc1c(Cl)cccc1Cl,outcome,[12],inactive
same,outcome,[13],inactive
same,outcome,[16],inactive
same,outcome,[14],inactive
same,outcome,[4],inactive
same,outcome,[5],inactive
same,outcome,[15],inactive
Cc1cccc([N+](=O)[O-])c1C,outcome,[12],inactive
same,outcome,[16],inactive
same,outcome,[14],inactive
same,outcome,[4],inactive
same,outcome,[5],inactive
same,outcome,[15],inactive
CCCc1cc(=O)[nH]c(=S)[nH]1,AC50,[20],3.82 µM (active) and 5.5 µM (active)
same,outcome,[2],inactive
same,outcome,[3],inactive
same,outcome,[4],inactive
same,outcome,[5],inactive
same,outcome,[15],inactive
same,outcome,[6],inactive
same,outcome,[7],inactive
same,outcome,[8],inactive
same,outcome,[9],inactive
same,outcome,[10],inactive
same,outcome,[11],inactive
COc1cc(C=O)ccc1O,outcome,[12],inactive
same,outcome,[13],inactive
same,outcome,[16],inactive
same,outcome,[4],inactive
same,outcome,[5],inactive
same,outcome,[15],inactive
Cc1ccc(C)c(C)c1,outcome,[12],inactive
same,outcome,[13],inactive
same,outcome,[16],inactive
same,outcome,[14],inactive
same,outcome,[4],inactive
same,outcome,[5],inactive
CCCCC(CC)COC(=O)CC(C(=O)OCC(CC)CCCC)S(=O)(=O)O (centres undefined),AC50,[20],96.2 µM (active)
same,outcome,[17],inactive
same,outcome,[18],inactive
same,AC50,[19],56.1 µM (active)
same,outcome,[4],inactive
same,outcome,[5],inactive
same,outcome,[15],inactive
Cc1ccc(N(C)C)cc1,outcome,[12],inactive
same,outcome,[13],inactive
same,outcome,[16],inactive
same,outcome,[14],inactive
Cc1cccc(C)c1O,outcome,[12],inactive
same,outcome,[13],inactive
same,outcome,[16],inactive
same,outcome,[4],inactive
same,outcome,[5],inactive
same,outcome,[15],inactive
CCCCCCCCCCC,outcome,[12],inactive
same,outcome,[14],inactive
same,outcome,[4],inactive
same,outcome,[5],inactive
same,outcome,[15],inactive
Cc1ccccc1Cl,outcome,[12],inactive
same,outcome,[13],inactive
Cc1nc(-c2ccc3c(c2)CCN(CCC2CCC(NC(=O)/C=C/c4ccc(F)cc4)CC2)CC3)no1 (centres undefined),outcome,[12],inactive
same,outcome,[13],inactive
same,outcome,[16],inactive
same,outcome,[14],inactive
same,outcome,[4],inactive
same,outcome,[5],inactive
same,outcome,[15],inactive

# — PubChem BioAssay (EPA / NIEHS)
